Common to all, as to assay: NCI-60 one-dose screen, 48 h (100 = growth as untreated, 0 = no growth, -100 = all killed)
Conditions in all cases: 10 µM unless noted

For experiment [1], the system named is NCI-H23 lung.
The test system of experiment [2] is NCI-H226 lung.
Experiment [3] deals with NCI-H322M lung.
The test system of experiment [4] is HOP-62 NSCLC.
Experiment [5] has as its system NCI-H460 lung.
Experiment [6] has as its system HOP-92 NSCLC.
Experiment [7] relates to NCI-H522 lung.
The subject of experiment [8] is A549/ATCC NSCLC.
The subject of experiment [9] is 786-0 renal.
Experiment [10] concerns COLO 205 colon.
The subject of experiment [11] is DU-145 prostate.
The test system of experiment [12] is K-562 leukemia.
Experiment [13] has as its system MALME-3M melanoma.
For experiment [14], the system named is MDA-MB-231 breast.
Experiment [15] relates to RXF 393 renal.
The subject of experiment [16] is SF-268 CNS.
Experiment [17] deals with SF-295 CNS.
Experiment [18] relates to SF-539 CNS.
Experiment [19] relates to UACC-257 melanoma.
Experiment [20] relates to M14 melanoma.

Compounds without any hit were thinned out: in the full panel of roughly 83,000, 20% have a hit.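 Each cell line was grown in a 96-well plate and treated with one concentration of compound for 48 hours. Values below 10 were considered active.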 A number with no mark means an inactive call. Active and inactive are the calls of the source.

Consider `CC/C(=C(/c1ccc(Cl)cc1)c1ccc(OCCN2CCCCCC2)cc1)c1ccccc1`, for which the growth is 77.5% in experiment [1]; 97.6% in [2]; 107% in experiment [3]; 103% in experiment [4]; 56.4% in [5]; 80.3% in [6]. Also, the growth was 89.6% in [7]; 59.5% in [8]; 85.2% in experiment [9]; 37% in [10]; 97.2% in [11]; 19.8% in experiment [12]. Moreover, the growth is 98.5% in experiment [13]; 83% in experiment [14]; 72.5% in experiment [15]; 81.6% in [16]; 98.3% in experiment [17]; 84.3% in [18]. The growth in [19] was 92.4%; in [20], 81.6%.

On to `CCN(CC)CCCC(Nc1c2ccc(Cl)cc2nc2ccc(OC)cc12)c1ccncc1` (stereo not given), for which the growth in experiment [1] was 80.7%; in experiment [2], 94.5%; in experiment [3], 65.4%; in experiment [4], 83.4%; in experiment [5] it was 66%; in experiment [6], 65.7%. The growth in [7] is 83.3%; in experiment [8], 74.4%; in experiment [9] it was 62.7%; in experiment [10] it was 69.8%; in experiment [11] it was 70.6%; in [12], 32.6%. The growth in experiment [13] is 76.7%; in experiment [14] it was 59.3%; in [15], 65.4%; in [16] it was 77.8%; in experiment [17], 89.9%; in experiment [18], 62.9%. The growth was 114% in [19] and 113% in experiment [20].

`COc1cc(-c2ccc(-c3ccc(C(=N)N)s3)s2)cc(OC)c1OC`: the growth was 71.5% in [1]; 89.4% in [2]; 69.1% in experiment [3]; 69.9% in [4]; 17.3% in experiment [5]; 33.6% in experiment [6]. Also, the growth in experiment [7] is 61.5%; in [8], 32.8%; in experiment [9] it was 9.32% (active); in experiment [10], -61.8% (active); in experiment [11], 36.2%; in experiment [12], -33.6% (active). In addition, the growth was -90.7% (active) in experiment [13]; 10% in experiment [14]; 54.1% in [15]; 46.8% in experiment [16]; 51% in [17]; -35.6% (active) in experiment [18]. Also, the growth is 75.7% in experiment [19] and -53.4% (active) in [20].

As to `Oc1cccc2c1NCCC2`, the growth in [1] was 13.6%; in [2] it was 32.8%; in [3] it was 38.3%; in experiment [4] it was 25.1%; in experiment [5] it was 5.35% (active); in experiment [6], -16.6% (active). The growth is -2.3% (active) in experiment [7]; 12.9% in experiment [8]; 26.6% in experiment [9]; 38.6% in experiment [10]; 34.8% in [11]; 13.5% in experiment [12]. For the same molecule, the growth in experiment [13] was -0.428% (active); in experiment [14], 6.35% (active); in [15], 43.9%; in experiment [16], 35.3%; in experiment [17], 0.338% (active); in [18], 26.4%. The growth was 12.4% in experiment [19] and 31.4% in experiment [20].

With `O=C(O)c1nn(-c2ccc(Cl)cc2)nc1N1CCCC1`, the growth in experiment [1] was 91%; in experiment [2] it was 90.8%; in [3], 97.7%; in experiment [4], 97.5%; in experiment [5], 101%; in [6] it was 77.1%. Moreover, the growth in experiment [7] was 89.3%; in [8], 101%; in [9] it was 100%; in experiment [10], 111%; in experiment [11] it was 91.3%; in experiment [12], 87.2%. Further, the growth in experiment [13] was 90%; in experiment [14], 101%; in experiment [15] it was 85.4%; in experiment [16], 98.3%; in experiment [17], 90.5%; in experiment [18], 96.1%. Besides, the growth was 94.7% in experiment [19] and 96.7% in [20].

Take `Nc1ccc(Cl)c2c(=O)c3ccccc3[nH]c12`: the growth in [1] was 71.3%; in experiment [2], 77%; in experiment [3], 99.8%; in [4] it was 105%; in [5] it was 91.2%; in [6] it was 99.4%. Also, the growth in experiment [7] is 69.8%; in experiment [8], 80%; in [9], 77.4%; in experiment [10] it was 90.7%; in [11], 94.1%; in [12], 83.5%. Moreover, the growth in experiment [13] is 109%; in experiment [14] it was 91.5%; in experiment [15] it was 80.4%; in experiment [16] it was 92.9%; in experiment [17], 76.4%; in [18], 83.5%. For the same molecule, the growth in experiment [19] is 74.7%; in [20] it was 91.1%.

On to `COc1cc(OC)cc(C(=O)Nc2cnc(Nc3ccc(N4CCOCC4)nc3)nc2Oc2ccc(C(F)(F)F)cc2)c1`, for which the growth in [1] is 82%; in experiment [2], 39.9%; in experiment [3], 77.4%; in [4], 43.1%; in experiment [5] it was 31.1%; in [6], 86.7%. In addition, the growth in [7] is 77.1%; in experiment [8], 35.4%; in experiment [9], 54.8%; in [10] it was 83%; in [11] it was 78.8%; in experiment [12], 97%. Also, the growth was 57.2% in [13]; 44% in experiment [14]; 76.5% in [15]; 78.7% in [16]; 77% in experiment [17]; 34% in experiment [18]. For the same molecule, the growth was 16.7% in [19] and 93.1% in experiment [20].

Turning to `CCOC(=O)/C(=C/c1ccc([N+](=O)[O-])cc1)C(=O)c1ccccc1`, the growth was 48% in experiment [1]; 21.3% in experiment [2]; 73.5% in experiment [3]; 76.5% in experiment [4]; 55.2% in [5]; 32.4% in [6]. Also, the growth was -24.7% (active) in experiment [7]; 71.5% in experiment [8]; 17.2% in experiment [9]; 4.21% (active) in [10]; 65.3% in [11]; 4.82% (active) in experiment [12]. In addition, the growth in experiment [13] was 32.4%; in experiment [14] it was 20.1%; in [15], -11.1% (active); in experiment [16], 24.5%; in experiment [17], 81.6%; in [18] it was -24.9% (active). In addition, the growth in experiment [19] is 45.4%; in [20], 32.4%.

The values are drawn from PubChem BioAssay (NCI).
